Results on 38 molecules are retold here after PubChem BioAssay (NCI).

Compounds without any hit were thinned out: in the full panel of roughly 79,000, 15% have a hit. Values without a mark were called inactive. Calls of active or inactive are those of the source. Cut-off read from the data, not from the text of the source: active = growth inhibition above about 70%; inactive = the rest.

Test [1] in a line: NCI Yeast Anticancer Drug Screen. Data for the rad50 strain (AID 155).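 Note: 0% = growth of vehicle-only cultures of the same strain.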 The following applies: S. cerevisiae rad50 strain growth inhibition; at 50.0 µM; active compounds read high. A digest of the protocol: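 DNA repair mutant yeast, compound exposure, growth read-out; inhibition is taken relative to vehicle.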
Test [2] can be described thus: NCI Yeast Anticancer Drug Screen. Data for the mec2-1 strain (AID 157). As to conditions: S. cerevisiae mec2-1 strain, at 50.0 µM, active compounds read high. In outline: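 Cells of the genetically defined mec2-1 yeast strain are incubated with test compound. Inhibition of growth is calculated against vehicle-treated controls.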
The nature of test [3]: NCI Yeast Anticancer Drug Screen. Data for the sgs1 mgt1 strain (AID 161).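 Note: 0% = growth of cultures given vehicle only.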 The following applies: S. cerevisiae sgs1 mgt1 strain, at 50.0 µM, active compounds read high. In outline: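 Test agents were incubated with a DNA-repair-mutant yeast strain. Growth was then read and compared against vehicle-treated controls.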
Test [4] is described as follows: NCI Yeast Anticancer Drug Screen. Data for the cln2 rad14 strain (AID 165).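 Note: 0% = growth equal to vehicle treated cultures.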 As to conditions: S. cerevisiae cln2 rad14 strain, at 50.0 µM, active compounds read high. In outline:
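The screen exposed genetically defined yeast (cln2 rad14) to test compounds and scored growth inhibition relative to vehicle-treated controls.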

Test [5] is described as follows: NCI Yeast Anticancer Drug Screen. Data for the bub3 strain (AID 167). The following applies: S. cerevisiae bub3 mutant strain, at 50.0 µM, active compounds read high. A digest of the protocol: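 In this screen, a yeast mutant lacking normal mitotic checkpoint function is challenged with compound. Relative growth versus vehicle gives the inhibition value.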
A short description of test [6]: NCI Yeast Anticancer Drug Screen. Data for the mlh1 rad18 strain (AID 175). As to conditions: S. cerevisiae mlh1 rad18 strain growth inhibition; at 50.0 µM; active compounds read high. In outline:
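Compound-treated yeast growth, normalised to vehicle controls. Strain bears defined DNA repair mutations.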

For `CC(=O)Nc1cc([N+](=O)[O-])ccc1CC(O)c1ccccc1` (stereo not drawn), the growth inhibition in test [1] is -2.25%; in test [2] it was -17.1%; in test [3], -4.1%; in test [4], -15.5%; in test [5] it was -1%; in test [6], -16.4%.

For `COC(=O)c1nc(N)nc(C(=O)OC)c1C(=O)c1cccs1`, the growth inhibition is -2.55% in test [1]; -9.05% in test [2]; -28.9% in test [3]; -24.8% in test [4]; -43% in test [5]; -20.9% in test [6].

For the molecule `C=C1C2CCC3(CCC4C5(C)CCCC4(CN(CCO)C5)C3C2)C1O` (stereo not drawn), the growth inhibition in test [1] is -13.6%; in test [2] it was -39.9%; in test [3], -4.45%; in test [4], 12.8%; in test [5], -13.4%; in test [6], -1.15%.

Regarding `C(=C/c1ccc2c(c1)OCO2)/c1ccccc1`, the growth inhibition is -16.1% in test [1]; 10.3% in test [2]; 12.2% in test [3]; -2.85% in test [4]; 11% in test [5]; 2.9% in test [6].

For `COc1ccc2nc3cc(Cl)ccc3c(NC(C)CCCN(C)C)c2n1` (stereo not drawn), the growth inhibition is 44.8% in test [1]; 42.8% in test [2]; 64.2% in test [3]; 31.2% in test [4]; 46.3% in test [5]; 65% in test [6].

On to `CN1CCC(c2ccccc2)(c2ccccc2)OC1`, for which the growth inhibition in test [1] was 3.7%; in test [2], 6.85%; in test [3], 6.9%; in test [4], -8.45%; in test [5] it was 9.95%; in test [6] it was 5.15%.

Take `Cc1nccc2c3ccccc3n(S(=O)(=O)O)c12`: the growth inhibition in test [1] was -4.7%; in test [2] it was 26.1%; in test [3], 11.4%; in test [4], 55%; in test [5], -5.95%; in test [6] it was 9%.

In the case of `COc1ccc(CCN2C(CC(=O)c3ccccc3)CCCC2CC(=O)c2ccccc2)cc1` (stereo not drawn), the growth inhibition was -29.6% in test [1]; -29.1% in test [2]; -23.8% in test [3]; -0.8% in test [4]; -17.5% in test [5]; -18.7% in test [6].

With `Cc1ccc(CCOS(=O)(=O)c2ccc(C)cc2)cc1`, the growth inhibition was 13.5% in test [1]; -26.5% in test [2]; -1.3% in test [3]; 10.2% in test [4]; 28% in test [5]; 10.7% in test [6].

Turning to `C1COC2OCCOC2O1` (stereo not drawn), the growth inhibition in test [1] is 5.2%; in test [2], -2.05%; in test [3], 4.6%; in test [4] it was -2.55%; in test [5], 1.4%; in test [6], 0.7%.

`Nc1ncnc2c1nnn2C1C=CC(COS(N)(=O)=O)C1` (stereo not drawn): the growth inhibition in test [1] was 12.2%; in test [2], 3.75%; in test [3] it was 3.7%; in test [4] it was -6%; in test [5], 8.25%; in test [6] it was 18.6%.

Turning to `O=C(COC(=O)c1ccccc1)c1ccc(-c2ccccc2)cc1`, the growth inhibition in test [1] is -3.25%; in test [2], 16.3%; in test [3], 11.8%; in test [4] it was 30.4%; in test [5] it was 14.2%; in test [6], 11.7%.

Turning to `CC(C)(C)C(=O)N1C(C(=O)O)Cc2ccccc2[C@@H]1Cc1ccccc1` (stereo partly drawn), the growth inhibition in test [1] is -6.9%; in test [2], -7.25%; in test [3], -16.1%; in test [4], 22.5%; in test [5], -11.1%; in test [6] it was -29.5%.

Consider `C/C(=N\OC(=O)c1c(-c2c(Cl)cccc2Cl)noc1C)c1ccccc1O`, for which the growth inhibition was 1.5% in test [1]; -23.4% in test [2]; -1.6% in test [3]; 12.2% in test [4]; -21.9% in test [5]; -4.75% in test [6].

On to `C/C(=N\[N+](C)(C)C)c1ccc(C)c(C)c1`, for which the growth inhibition in test [1] is 9.45%; in test [2] it was -38%; in test [3] it was -23.2%; in test [4], 17.9%; in test [5], -56.2%; in test [6], -5%.

On to `NC(=O)c1cn(C2OC(CO)C(O)C2O)c2nc(N)nc(N)c2c1=O` (stereo not drawn), for which the growth inhibition in test [1] is 19%; in test [2] it was 19.4%; in test [3] it was 14.3%; in test [4], 3.9%; in test [5], 23.1%; in test [6] it was 45.1%.

On to `Cc1cc(O)c(Br)cc1C`, for which the growth inhibition in test [1] was 5.35%; in test [2], -33%; in test [3], 9.15%; in test [4] it was -5.45%; in test [5] it was 0.2%; in test [6] it was -9.45%.

Consider `c1ccc(-c2ccc3c(c2)NCCN3)cc1`, for which the growth inhibition is -3% in test [1]; 9.35% in test [2]; -13.6% in test [3]; -4.35% in test [4]; 7.25% in test [5]; 21.4% in test [6].

`O=Cc1ccc(/C=C2\NC(=O)NC2=O)cc1`: the growth inhibition was -6.25% in test [1]; -7.9% in test [2]; -26.9% in test [3]; -0.05% in test [4]; -9.3% in test [5]; -5.55% in test [6].

Consider `COc1ccc(/C=C/Cc2cc3c(cc2OC(C)=O)OCO3)cc1`, for which the growth inhibition in test [1] was 11.8%; in test [2] it was 0.4%; in test [3], 26.1%; in test [4] it was -8.4%; in test [5], 33%; in test [6], 12.4%.

For `O=C(O)c1cccc(C2=CCCC2)c1`, the growth inhibition in test [1] is 15.2%; in test [2], 6.1%; in test [3], 14.1%; in test [4], 10.3%; in test [5] it was -26.5%; in test [6], 15.7%.

`Cc1ccc(/C(O)=C/c2nc3c(nc2NC24CC5CC(CC(C5)C2)C4)c(=O)oc2ccccc23)cc1`: the growth inhibition in test [1] was 5.65%; in test [2] it was -0.65%; in test [3], -6.7%; in test [4], -3.7%; in test [5], 6.1%; in test [6], 1.85%.

`CCN(CC)CCCC(C)NCCCN` (stereo not drawn): the growth inhibition in test [1] is -7.15%; in test [2], -9.05%; in test [3], -5.4%; in test [4] it was -5.4%; in test [5] it was -23.3%; in test [6], -10%.

Consider `C=CCOC(=O)CCCCC(=O)OCC=C`, for which the growth inhibition in test [1] is 3.1%; in test [2] it was 4.15%; in test [3], 3.65%; in test [4], 6.1%; in test [5], 19.9%; in test [6] it was 0.1%.

`CN(c1ccccc1)c1cc2c(cc1[N+](=O)[O-])no[n+]2[O-]`: the growth inhibition is 97.8% (active) in test [1]; 98.7% (active) in test [2]; 98.3% (active) in test [3]; 98% (active) in test [4]; 98.2% (active) in test [5]; 98.8% (active) in test [6].

Consider `CCN(CC)CCCC(C)NCc1ccnc2cc(Cl)ccc12` (stereo not drawn), for which the growth inhibition in test [1] is -3.35%; in test [2], -8.05%; in test [3], 5.95%; in test [4], -21.4%; in test [5], 1.65%; in test [6], 25.4%.

In the case of `COc1ccc(S(=O)(=O)O)cc1N`, the growth inhibition in test [1] was -21.2%; in test [2] it was -15.9%; in test [3], -13.5%; in test [4] it was -5.15%; in test [5], -11.9%; in test [6], -3.95%.

For the molecule `O=C(O)CCN1C(=S)CSC1=S`, the growth inhibition in test [1] was -5.35%; in test [2], -18.4%; in test [3] it was -38.5%; in test [4] it was 8.9%; in test [5], -33.9%; in test [6], -24.2%.

`C[N+](C)(C)CCCSc1nc2ccccc2[nH]1`: the growth inhibition in test [1] is 9.6%; in test [2] it was -7.15%; in test [3], -52%; in test [4], -30.9%; in test [5] it was -24.4%; in test [6], -15.5%.

`N#CC(c1ccccc1)N(CCc1ccccc1)C(=O)Oc1ccccc1` (stereo not drawn): the growth inhibition is -14.6% in test [1]; -19.6% in test [2]; -8.3% in test [3]; -18.2% in test [4]; -40.3% in test [5]; -30.9% in test [6].

Consider `C[n+]1cc(-c2ccccc2)cc(-c2ccccc2)c1`, for which the growth inhibition in test [1] is 0.85%; in test [2], -3.35%; in test [3] it was -1.55%; in test [4], -29.8%; in test [5], -3.45%; in test [6], 6.85%.

In the case of `Cc1[nH]n(-c2ccccc2)c(=O)c1N=Nc1cccc(C(F)(F)F)c1`, the growth inhibition in test [1] is 8.7%; in test [2], 14.7%; in test [3], 17.8%; in test [4] it was -4.75%; in test [5] it was 6.95%; in test [6] it was 15.7%.

In the case of `CCNC(=O)OCCN1C(=O)C2C3CCC(O3)C2C1=O` (stereo not drawn), the growth inhibition in test [1] was 5.25%; in test [2], 11.4%; in test [3], 22.1%; in test [4], 3.35%; in test [5] it was 8.5%; in test [6] it was 12.8%.

For `CCOC(=O)C1CCN(S(=O)(=O)c2ccccc2)CC1`, the growth inhibition in test [1] is 3.4%; in test [2] it was -7.3%; in test [3], 11.8%; in test [4], -38.1%; in test [5], 18.6%; in test [6], -6.15%.

Take `COc1cc([N+](=O)[O-])c(C(=O)O)c(C(=O)O)c1OC`: the growth inhibition in test [1] was 9.8%; in test [2], -5.55%; in test [3] it was 3.7%; in test [4] it was -2.2%; in test [5] it was 1.7%; in test [6], 1.15%.

On to `COC(=O)c1cc(=O)c2c(=O)[nH]c(=O)[nH]c2[nH]1`, for which the growth inhibition is -3.65% in test [1]; -1.25% in test [2]; 2% in test [3]; -26.8% in test [4]; -8.6% in test [5]; 3.65% in test [6].

With `CCCCc1c2c(nc3c1CCc1cc4cc5c(nc4nc1-3)-c1nc3c(c(CCCC)c1CC5)CCCC3)CCCC2`, the growth inhibition in test [1] was 7.5%; in test [2], 24.9%; in test [3], 16.1%; in test [4] it was -45.7%; in test [5], 9.95%; in test [6], 29.4%.

`Cc1ccc2occ(-c3nnc(NC(=O)c4ccccc4)s3)c(=O)c2c1`: the growth inhibition in test [1] was -36.2%; in test [2], -9.75%; in test [3] it was -11.7%; in test [4], -26.6%; in test [5], -7.35%; in test [6], -23.2%.
